This assay concerns the target T1, GST-Co-NF-kB (Capsaspora owczarzaki, UniProt F1ARL5 200-546).
T1 sequence: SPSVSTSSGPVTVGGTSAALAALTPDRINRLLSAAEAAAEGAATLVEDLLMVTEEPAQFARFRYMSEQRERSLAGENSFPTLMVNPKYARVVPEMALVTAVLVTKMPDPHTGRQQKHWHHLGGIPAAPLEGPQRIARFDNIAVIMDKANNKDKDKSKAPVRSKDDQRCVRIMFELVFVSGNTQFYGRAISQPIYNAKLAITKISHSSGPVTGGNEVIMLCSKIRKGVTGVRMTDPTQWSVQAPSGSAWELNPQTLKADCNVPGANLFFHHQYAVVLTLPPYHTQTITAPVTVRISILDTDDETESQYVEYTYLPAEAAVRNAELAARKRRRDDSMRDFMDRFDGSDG
The experiment in a line: protein-binding microarray (PBM); PBM: ~300 nM protein, 6 mM HEPES pH 7.8, 80 mM KCl, 0.5 mM EDTA, 0.5 mM EGTA, 6% glycerol, 35 ng/ul poly-dIdC, 1% milk, 1 h, room temperature; Ap Aiptasia and Nv Nematostella (sea anemones) / Co Capsaspora / Aq Amphimedon (sponge) / Dm Drosophila / Hu human; RHD is the Rel homology domain; high values mean tight binding. As to conditions: dsDNA, one strand shown.
Consider “CCGATTAACATCAGGGGGTATACTGATGTTAATCGGGTCTTGATTCGCTTGACGCTGCTG”, for which the binding signal stood at 4.82 z-score.

“CCGATTAACATCAGGGTAAAACCTGATGTTAATCGGGTCTTGATTCGCTTGACGCTGCTG” displayed a binding signal of 1.9 z-score.

“CCGATTAACATCAGAAGTTTCCCTGATGTTAATCGGGTCTTGATTCGCTTGACGCTGCTG” came in with a binding signal of 5.14 z-score.

In turn, “CCGATTAACATCAGGATCTTCCCTGATGTTAATCGGGTCTTGATTCGCTTGACGCTGCTG” came in with a binding signal of 1.18 z-score.

Regarding “CCGATTAACATCAGGGAGCCCCCTGATGTTAATCGGGTCTTGATTCGCTTGACGCTGCTG”, the binding signal turned out to be 2.5 z-score.

Sequence “CCGATTAACATCAAAGTGTCCCCTGATGTTAATCGGGTCTTGATTCGCTTGACGCTGCTG” registered a binding signal of 5.15 z-score.

“CCGATTAACATCACGTAAACCCCTGATGTTAATCGGGTCTTGATTCGCTTGACGCTGCTG”: the binding signal was 1.08 z-score.

“CCGATTAACATCAGAAATCCCGCTGATGTTAATCGGGTCTTGATTCGCTTGACGCTGCTG” displayed a binding signal of 1.57 z-score.

The sequence “CCGATTAACATCATCCCCGTGTCTGATGTTAATCGGGTCTTGATTCGCTTGACGCTGCTG” gave a binding signal of 4.49 z-score.

“CCGATTAACATCAGAATAACCCCTGATGTTAATCGGGTCTTGATTCGCTTGACGCTGCTG” displayed a binding signal of 1.66 z-score.

As to “CCGATTAACATCAGGGGTTTCCATGATGTTAATCGGGTCTTGATTCGCTTGACGCTGCTG”, the binding signal amounted to 1.21 z-score.

With “CCGATTAACATCAGACATTCCCATGATGTTAATCGGGTCTTGATTCGCTTGACGCTGCTG”, the binding signal came out at 1.37 z-score.

With “CCGATTAACATCAGGGGAAGGAATGATGTTAATCGGGTCTTGATTCGCTTGACGCTGCTG”, the binding signal was 6.35 z-score.

“CCGATTAACATCACGGGTTTCCCTGATGTTAATCGGGTCTTGATTCGCTTGACGCTGCTG” displayed a binding signal of 4.46 z-score.

With “CCGATTAACATCAGGGATTTCCATGATGTTAATCGGGTCTTGATTCGCTTGACGCTGCTG”, the binding signal came out at 1.29 z-score.

In turn, “CCGATTAACATCAACCACCCCCTTGATGTTAATCGGGTCTTGATTCGCTTGACGCTGCTG” showed a binding signal of 2.25 z-score.

Regarding “CCGATTAACATCACTGTTTTCCCTGATGTTAATCGGGTCTTGATTCGCTTGACGCTGCTG”, the binding signal came out at 4.9 z-score.

“CCGATTAACATCAGGGAAACCCATGATGTTAATCGGGTCTTGATTCGCTTGACGCTGCTG” registered a binding signal of 2.54 z-score.

For the sequence “CCGATTAACATCAGATATTTCCCTGATGTTAATCGGGTCTTGATTCGCTTGACGCTGCTG”, the binding signal amounted to 5.03 z-score.

Consider “CCGATTAACATCAGGGCCCCCCCTGATGTTAATCGGGTCTTGATTCGCTTGACGCTGCTG”, for which the binding signal turned out to be 2.89 z-score.

Consider “CCGATTAACATCAGGATATTCCCTGATGTTAATCGGGTCTTGATTCGCTTGACGCTGCTG”, for which the binding signal came to 3.51 z-score.

Turning to “CCGATTAACATCAGGGATACCCCTGATGTTAATCGGGTCTTGATTCGCTTGACGCTGCTG”, the binding signal was found to be 4 z-score.

Sequence “CCGATTAACATCAATTTTTCCCATGATGTTAATCGGGTCTTGATTCGCTTGACGCTGCTG” had a binding signal of 5.21 z-score.

“CCGATTAACATCACAAAACTCCCTGATGTTAATCGGGTCTTGATTCGCTTGACGCTGCTG” gave a binding signal of 2.13 z-score.

On to “CCGATTAACATCAAACCCCCCCGTGATGTTAATCGGGTCTTGATTCGCTTGACGCTGCTG”, for which the binding signal came out at 5.57 z-score.

Take “CCGATTAACATCAACGCCCCCCCTGATGTTAATCGGGTCTTGATTCGCTTGACGCTGCTG”: the binding signal was determined as 4.15 z-score.

Regarding “CCGATTAACATCAGGGGGGGTACTGATGTTAATCGGGTCTTGATTCGCTTGACGCTGCTG”, the binding signal came out at 4.54 z-score.

“CCGATTAACATCACACCCCCCCCTGATGTTAATCGGGTCTTGATTCGCTTGACGCTGCTG” gave a binding signal of 5.16 z-score.

Consider “CCGATTAACATCAAATCACCCCCTGATGTTAATCGGGTCTTGATTCGCTTGACGCTGCTG”, for which the binding signal turned out to be 6.61 z-score.

On to “CCGATTAACATCAAGGATTCCCGTGATGTTAATCGGGTCTTGATTCGCTTGACGCTGCTG”, for which the binding signal turned out to be 3.1 z-score.

“CCGATTAACATCAGGGGGACAAATGATGTTAATCGGGTCTTGATTCGCTTGACGCTGCTG” registered a binding signal of 7.51 z-score.

The sequence “CCGATTAACATCACGTCCCCCCCTGATGTTAATCGGGTCTTGATTCGCTTGACGCTGCTG” came in with a binding signal of 5.34 z-score.

The sequence “CCGATTAACATCACCCACTTCCCTGATGTTAATCGGGTCTTGATTCGCTTGACGCTGCTG” had a binding signal of 1.4 z-score.

As for “CCGATTAACATCACGTGTTTCCCTGATGTTAATCGGGTCTTGATTCGCTTGACGCTGCTG”, the binding signal is 3 z-score.

In turn, “CCGATTAACATCACCTTGGGAAATGATGTTAATCGGGTCTTGATTCGCTTGACGCTGCTG” gave a binding signal of 2.79 z-score.

Sequence “CCGATTAACATCAGGGGGTGTAATGATGTTAATCGGGTCTTGATTCGCTTGACGCTGCTG” registered a binding signal of 3.87 z-score.

Sequence “CCGATTAACATCAGGCGATTCCCTGATGTTAATCGGGTCTTGATTCGCTTGACGCTGCTG” returned a binding signal of 1.44 z-score.

In turn, “CCGATTAACATCACGGGACTCCCTGATGTTAATCGGGTCTTGATTCGCTTGACGCTGCTG” showed a binding signal of 1.53 z-score.

As to “CCGATTAACATCAGGGAAAGAAATGATGTTAATCGGGTCTTGATTCGCTTGACGCTGCTG”, the binding signal worked out at 4.91 z-score.

The values are drawn from article PMC5700166.
